Assay outcomes as filed in PubChem.
Most compounds without a hit are left out; they make up all but 1.6% or so of the library.
KCNQ2 enhance = potentiators of rat KCNQ2 potassium channel; Potassium voltage-gated channel subfamily KQT member 2 (Rattus norvegicus), O88943; CHO-K1 KCNQ2, FluxOR thallium flux fluorescence; active compounds read high; B-score at 10 µM; hit rate 0.54% among 310,000;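 active = fluorescence ratio B-score at least 3 SD of library B-scores, with initial fluorescence B-score within 3 of them, cut at about 5.3 in these data; same plate scores as AID 2156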;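 note: B-score of peak minus minimum over baseline fluorescence ratio after K+ and Tl+ stimulus; positive B-score means potentiation of KCNQ2 with more thallium influx and brighter signal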
KCNQ2 block = rat KCNQ2 potassium channel inhibitors, primary screen, cell-based, CHO-K1, FluxOR thallium flux, B-score; hit rate 1.1% among 310,000; 20 min; active compounds read low; B-score at 10 µM; Potassium voltage-gated channel subfamily KQT member 2 (Rattus norvegicus), O88943;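 active = fluorescence ratio B-score at most minus 3 library SDs, with starting brightness B-score within 2 library SDs, cut at about -5.5 in these data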
Kir21 conf inh = mouse Kir2.1 channel blockers, retest, confirmation, cell-based, FluxOR thallium flux, duplicate; shares compounds with KCNQ2 enhance; Kir2.1-expressing cells, FluxOR thallium flux fluorescence; active compounds read low; AID 2032, 2009; hit rate 41% among 2,300; Tl flux remaining, % of negative control (active compounds read low), % at 10 µM;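 active = Primary-screen hit whose thallium flux fell at least 3 control SD below untreated wells in both duplicates, with normal baseline fluorescence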
HEK293 ctr = parental HEK293 activity in Kir2.1 inhibitor counter-screen. shares compounds with KCNQ2 enhance. parental HEK293 cells, FluxOR thallium flux fluorescence; 0% = unstimulated blank wells. FluxOR signal as % of negative control (100 = no effect), % at 10 µM. hit rate 19% among 2,300;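 active = dye signal at least 3 control SD above or below untreated wells in both duplicates, raw fluorescence within 3, either direction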;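 note: percent is based on the flux ratio of peak minus minimum fluorescence over baseline F0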
CHO-K1 ctr = nonspecific thallium flux increase in parental CHO-K1, confirmation, counter-screen for KCNQ2 potentiator project, cell-based, FluxOR thallium flux, duplicate | hit rate 43% among 1,200 | parental CHO-K1 cells, FluxOR thallium flux fluorescence; zero = vehicle mean+3SD, 100% = vehicle-minus-blank window | activity increase over 3SD of controls, % at 10 µM | AID 2282, 2010 | shares compounds with KCNQ2 enhance;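 active = signal rise of at least 3 SD above the untreated control mean, in both duplicate wells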;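 note: counter screen of KCNQ2 potentiator hits so any rise reflects channel-independent effects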
KCNQ1 pot spec = human KCNQ1 channel potentiation off-target, confirmation, selectivity assay for KCNQ2 potentiator project, cell-based, CHO, FluxOR thallium flux. shares compounds with KCNQ2 enhance. CHO KCNQ1 stable, FluxOR thallium flux fluorescence; beyond 3SD, as % of vehicle-control signal. activation over 3SD threshold, % at 10 µM. hit rate 28% among 1,200;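 active = fluorescence ratio rise of at least 3 SD of vehicle wells above their mean, in both replicate wells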
Target sequence (P51787 whole entry, looked up): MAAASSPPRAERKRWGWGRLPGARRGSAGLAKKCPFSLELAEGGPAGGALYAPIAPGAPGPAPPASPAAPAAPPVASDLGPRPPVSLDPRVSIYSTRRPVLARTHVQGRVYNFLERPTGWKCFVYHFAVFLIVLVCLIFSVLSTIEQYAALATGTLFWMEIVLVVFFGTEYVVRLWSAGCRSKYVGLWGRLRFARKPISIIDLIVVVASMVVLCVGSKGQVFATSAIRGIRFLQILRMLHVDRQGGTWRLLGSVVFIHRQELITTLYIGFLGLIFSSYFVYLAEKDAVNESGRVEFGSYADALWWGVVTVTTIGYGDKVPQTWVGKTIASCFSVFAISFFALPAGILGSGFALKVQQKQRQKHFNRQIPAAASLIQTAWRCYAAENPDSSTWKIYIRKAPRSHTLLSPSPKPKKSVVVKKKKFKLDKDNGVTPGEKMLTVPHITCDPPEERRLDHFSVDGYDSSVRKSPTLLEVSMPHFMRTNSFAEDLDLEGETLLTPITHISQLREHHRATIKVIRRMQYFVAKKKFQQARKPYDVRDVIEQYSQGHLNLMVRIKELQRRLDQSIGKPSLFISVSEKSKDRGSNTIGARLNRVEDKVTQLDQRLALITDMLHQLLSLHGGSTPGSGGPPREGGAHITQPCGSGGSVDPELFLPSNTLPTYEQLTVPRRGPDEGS
KCNQ2 pot conf = rat KCNQ2 channel potentiators, confirmation, cell-based, CHO, FluxOR thallium flux, duplicate; hit rate 68% among 1,200; potentiation, less the hit threshold, % at 10 µM; CHO-KCNQ2 cells, FluxOR thallium flux fluorescence; shares compounds with KCNQ2 enhance;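 active = fluorescence ratio rising 3 SD or more over the vehicle control mean in both replicates, plus primary screen hit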;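 note: peak minus minimum thallium fluorescence divided by baseline after K/Tl stimulus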
Kir2-1 sel = mouse Kir2.1 channel activation off-target, confirmation, selectivity assay for KCNQ2 potentiator project, cell-based, HEK293, FluxOR thallium flux; shares compounds with KCNQ2 enhance; HEK293 Kir2.1, FluxOR thallium flux fluorescence; activity over 3SD threshold, % at 10 µM; hit rate 2% among 1,200; AID 2345, 2010;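 active = fluorescence ratio rise of at least 3 SD above the vehicle-control mean, seen in both replicates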
KCNQ2 W236L pot = potentiators of retigabine-insensitive KCNQ2 W236L, mechanism study for KCNQ2 potentiator project, cell-based, rat KCNQ2 W236L, CHO, automated patch clamp; shares compounds with KCNQ2 enhance; automated patch clamp current; current increase over 3SD of negative controls (%), active compounds read high, % at 25 µM; hit rate 10% among 940; AID 2558, 2010;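 active = current increase at least 3 SD of the untreated controls above them in both duplicate recordings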
Hits are given with their value; – = inactive; · = not tested or not shown.

SMILES	KCNQ2 enhance	KCNQ2 block	Kir21 conf inh	HEK293 ctr	others
CCCCn1nnc(NC(=O)CC23CC4CC(CC(C4)C2)C3)n1	20	–	–	–	CHO-K1 ctr=10;KCNQ1 pot spec=–;KCNQ2 pot conf=59;Kir2-1 sel=–;KCNQ2 W236L pot=–
C=CCn1c(SCc2c(C)noc2C)nc2ccccc2c1=O	·	–	·	·
O=S(=O)(NCc1ccc2c(c1)OCO2)c1cccc2cccnc12	13	–	·	·	CHO-K1 ctr=5.4;KCNQ1 pot spec=–;KCNQ2 pot conf=–;Kir2-1 sel=–
COCCCNC(=O)CSc1nc2ccccc2c(=O)n1CCCN1CCCCC1	–	–	·	·
C=CCn1c(SCC(=O)N(C)C2CCS(=O)(=O)C2)nnc1-c1ccccc1 (centres undefined)	·	–	·	·
O=C(Nc1ccccc1)C1=C(c2ccccc2)S(=O)(=O)CCS1(=O)=O	8.09	–	–	–	CHO-K1 ctr=–;KCNQ1 pot spec=–;KCNQ2 pot conf=3.7;Kir2-1 sel=–;KCNQ2 W236L pot=3.5%
O=C(Nc1ccc(S(=O)(=O)NC2=NCCCCC2)cc1)c1ccc(Cl)cc1Cl	–	–	·	·
COc1ccccc1C1CCN(Cc2ccc(Cl)c(Cl)c2)CC1	·	–	·	·
O=C(COC(=O)C1CCN(c2ccc(C(F)(F)F)cn2)CC1)Nc1ccc(F)cc1[N+](=O)[O-]	–	–	·	·
Cc1ccc(S(=O)(=O)Nc2ncccn2)cc1	·	–	·	·
O=C(Cc1ccc(Br)cc1)N1CCN(C(=O)c2ccco2)CC1	–	–	·	·
OCCCn1c(C2CCCN2c2nc(-c3ccc(Cl)cc3)cs2)nc2cc(Cl)c(N3CCCCC3)cc21 (centres undefined)	8.14	–	–	–	CHO-K1 ctr=13.4;KCNQ1 pot spec=–;KCNQ2 pot conf=8.9;Kir2-1 sel=–;KCNQ2 W236L pot=–
CCCCCCCCn1c2c(c(=N)c3ccccc31)CCC2	–	-5.74	13.5%	–
O=C(Cn1nnc(-c2ccccc2)n1)N1CCCCC1	–	–	·	·
COc1ccc(N2CCN(Cc3nc(N)nc(Nc4ccc(C)c(Cl)c4)n3)CC2)cc1	11	–	–	–	CHO-K1 ctr=60;KCNQ1 pot spec=7.2;KCNQ2 pot conf=21;Kir2-1 sel=–;KCNQ2 W236L pot=–
Clc1ccc(CN(Cc2ccccc2)C(c2cccs2)c2nnnn2C2CCCC2)cc1 (centres undefined)	·	–	·	·
c1coc(C2=NCCc3ccccc32)c1	·	–	·	·
C[C@]1(CO)CCC[C@@]2(C)C1CC[C@@H](CO)[C@@H]2CCc1ccoc1 (some centres undefined)	–	–	·	·
Cc1ccc(C)c(NC(=O)C2CCCN(S(=O)(=O)c3c(C)nn(C)c3C)C2)c1 (centres undefined)	·	–	·	·
Cc1ccc(S(=O)(=O)N(C)c2nc3ccccc3[nH]c2=S)cc1	5.6	–	–	154%	CHO-K1 ctr=–;KCNQ1 pot spec=–;KCNQ2 pot conf=–;Kir2-1 sel=–
Cc1onc(-c2c(F)cccc2Cl)c1C(=O)OCC(=O)c1c[nH]c2ccccc12	6.4	–	–	–	CHO-K1 ctr=–;KCNQ1 pot spec=–;KCNQ2 pot conf=–;Kir2-1 sel=–
CCSc1nc2c(sc3ccccc32)c(=O)n1C(C)C	6	–	–	244%	CHO-K1 ctr=29;KCNQ1 pot spec=1.2;KCNQ2 pot conf=25;Kir2-1 sel=–;KCNQ2 W236L pot=–
CCCOc1nc(SCCC)nc2c1cnn2-c1ccccc1	·	–	·	·
CC1CCC(n2c(=S)[nH]c3ccccc3c2=O)CC1 (centres undefined)	11	–	–	–	CHO-K1 ctr=–;KCNQ1 pot spec=83;KCNQ2 pot conf=27;Kir2-1 sel=–;KCNQ2 W236L pot=–
Clc1ccc(Nc2ccc(Cl)nn2)cc1	6.63	–	–	–	CHO-K1 ctr=17.0;KCNQ1 pot spec=35.7;KCNQ2 pot conf=13.9;Kir2-1 sel=–;KCNQ2 W236L pot=25.5%
SMILES	KCNQ2 enhance	KCNQ2 block	Kir21 conf inh	HEK293 ctr	others
CCc1ccc2c(c1)c(N=NC1=NC(=O)CS1)c(O)n2CC	9.69	–	–	224.5%	CHO-K1 ctr=–;KCNQ1 pot spec=–;KCNQ2 pot conf=27.9;Kir2-1 sel=–;KCNQ2 W236L pot=–
O=C(/C=C/c1cccc(Br)c1)NC1CCN(Cc2ccccc2)CC1	·	–	39.0%	–
COc1ccc(NC(=O)CCC(=O)Nc2nnc(CC(C)C)s2)cc1Cl	–	–	·	·
CCC(Oc1ccccc1)C(=O)Nc1ccccc1N1CCCC1 (centres undefined)	·	–	·	·
O=[N+]([O-])c1ccc(Nc2ccccc2)c2nonc12	–	–	·	·
CSc1ccc(/C=C2\CCn3c2nc2cc(C(=O)O)ccc2c3=O)cc1	·	–	·	·
CC(=O)Nc1ccc(NC(=O)C(C)OC(=O)CNS(=O)(=O)/C=C/c2ccc(C)cc2)cc1 (centres undefined)	–	–	·	·
CCOc1cc(S(=O)(=O)NCc2ccc3c(c2)OCO3)c(C)cc1C	·	–	65%	–
NNc1ccc2c(C(F)(F)F)cc(C(F)(F)F)nc2n1	–	–	·	·
CC(C)(CC(=O)O)CC(=O)N1CCN(c2cc(C(F)(F)F)nc3ccccc23)CC1	–	–	·	·
O=C(Oc1cccc(Nc2ncnc3ccccc23)c1)c1ccccc1Cl	·	–	·	·
COc1ccc(C(=O)CC(=O)C(=O)Nc2ccc(Cl)cc2)cc1	·	–	·	·
CCOc1ccc(C(=O)Nc2cccc(C(C)=O)c2)cc1[N+](=O)[O-]	–	–	·	·
CC(/C=N/n1c(C2CCCCC2)n[nH]c1=S)=C\c1ccccc1	8.35	–	–	–	CHO-K1 ctr=92.0;KCNQ1 pot spec=23.4;KCNQ2 pot conf=–;Kir2-1 sel=–
Cc1ccc(NC(=O)N(Cc2cccnc2)Cc2ccco2)cc1C	·	–	·	·
Cc1cccc(OCCSc2nc(N)cc(N)n2)c1	·	–	·	·
CC(NC(=O)c1cccs1)c1ccc(Cl)cc1 (centres undefined)	·	–	·	·
S=c1[nH]c(-c2ccccc2)cs1	11.2	–	–	147.0%	CHO-K1 ctr=9.5;KCNQ1 pot spec=–;KCNQ2 pot conf=65.7;Kir2-1 sel=–;KCNQ2 W236L pot=–
Cc1ccc(S(=O)(=O)Nc2cc(C)cn(Cc3ccc(F)cc3)c2=O)cc1	–	–	·	·
Cc1ccc(C)c(NC(=O)NCCN2CCCCC2)c1	·	–	·	·
CCc1nc(SCC(=O)N2CCCC2)c2c(=O)n(C)c(=O)n(C)c2n1	–	–	·	·
CCCN1C(=O)/C(=C/c2ccc(C)s2)NC1=S	15	–	–	216%	CHO-K1 ctr=–;KCNQ1 pot spec=–;KCNQ2 pot conf=66;Kir2-1 sel=–;KCNQ2 W236L pot=–
Cc1cc(C)c(S(=O)(=O)N2CCN(C(=O)CCn3nc(C)c(C)c3C)CC2)c(C)c1	·	–	·	·
Cc1ccc(-n2nnnc2C(Cl)c2nnnn2-c2ccc(C)cc2)cc1	·	–	39%	–
